According to PubChem BioAssay (NCI):
Compounds without any hit were thinned out: in the full panel of roughly 83,000, 20% have a hit.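 How to read the values: 0–100, growth inhibition (40 = 60% inhibited); 0, no net growth; -100 to 0, cell death (-40 = 40% of starting cells died; -100 = all dead).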 Active and inactive are the calls of the source. How the source made its calls: active means growth percent below 10; inactive means the rest.

How the values were obtained:
Test in all cases: NCI-60 one-dose screen, 48 h (100 = growth as untreated, 0 = no growth, -100 = all killed)
Conditions in all cases: 10 µM unless noted
SR leukemia = system: SR leukemia
RPMI-8226 leukemia = system: RPMI-8226 leukemia
OVCAR-8 ovarian = system: OVCAR-8 ovarian
OVCAR-5 ovarian = system: OVCAR-5 ovarian
OVCAR-4 ovarian = system: OVCAR-4 ovarian
SK-OV-3 ovarian = system: SK-OV-3 ovarian
IGROV1 ovarian = system: IGROV1 ovarian
OVCAR-3 ovarian = system: OVCAR-3 ovarian
HS 578T breast = system: HS 578T breast
NCI/ADR-RES ovarian = system: NCI/ADR-RES ovarian
T-47D breast = system: T-47D breast
BT-549 breast = system: BT-549 breast
MDA-MB-435 melanoma = system: MDA-MB-435 melanoma
SW-620 colon = system: SW-620 colon
MCF7 breast = system: MCF7 breast
HCT-116 colon = system: HCT-116 colon
HCC-2998 colon = system: HCC-2998 colon
KM12 colon = system: KM12 colon

Measured: growth

C=Cc1cnc(Nc2ccc(OC)cc2)nc1NCCCNC(=O)C1CCC1
active: SR leukemia 9.88%
inactive: RPMI-8226 leukemia 43.8% | OVCAR-8 ovarian 49.2% | OVCAR-5 ovarian 48% | OVCAR-4 ovarian 46.4% | SK-OV-3 ovarian 20.4% | IGROV1 ovarian 44.6% | OVCAR-3 ovarian 48.2% | HS 578T breast 18.7% | NCI/ADR-RES ovarian 53.5% | T-47D breast 66.8% | BT-549 breast 26.4% | MDA-MB-435 melanoma 70.3% | SW-620 colon 47.5% | MCF7 breast 53.6% | HCT-116 colon 21.5% | HCC-2998 colon 78.8% | KM12 colon 39.1%

CN(CCCNC(=O)Cc1ccc2ccc3cccc4ccc1c2c34)CCCNc1cc(-c2ccc3ccccc3c2)nc2ccccc12
active: SR leukemia -70.8% | RPMI-8226 leukemia -47% | OVCAR-8 ovarian -25.3% | OVCAR-5 ovarian -88.2% | OVCAR-4 ovarian -83% | SK-OV-3 ovarian -85.6% | IGROV1 ovarian -19.4% | OVCAR-3 ovarian -81.5% | HS 578T breast -32% | NCI/ADR-RES ovarian -77.7% | T-47D breast -67% | BT-549 breast -4.41% | MDA-MB-435 melanoma -63.4% | SW-620 colon -69.4% | MCF7 breast -86.2% | HCT-116 colon -85.4% | HCC-2998 colon -89.1% | KM12 colon -80%

OCCNCCNC(Cc1ccc(Cl)cc1)c1ccccc1 (stereo not drawn)
inactive: SR leukemia 88.5% | RPMI-8226 leukemia 81.3% | OVCAR-8 ovarian 101% | OVCAR-5 ovarian 63.6% | OVCAR-4 ovarian 95.6% | SK-OV-3 ovarian 81% | IGROV1 ovarian 87.3% | OVCAR-3 ovarian 94.5% | HS 578T breast 91.5% | NCI/ADR-RES ovarian 92.2% | T-47D breast 44.6% | BT-549 breast 79.7% | MDA-MB-435 melanoma 98.6% | SW-620 colon 107% | MCF7 breast 85.1% | HCT-116 colon 75.7% | HCC-2998 colon 91.6% | KM12 colon 90.4%

Fc1cc(Nc2ccc3c(OCCCN4CCOCC4)cccc3n2)ccc1Cl
active: RPMI-8226 leukemia 4.49% | SW-620 colon -32.2% | HCT-116 colon 3.61% | HCC-2998 colon -58.2% | KM12 colon -21.8%
inactive: SR leukemia 10.7% | OVCAR-8 ovarian 73.5% | OVCAR-5 ovarian 33.5% | OVCAR-4 ovarian 53.1% | SK-OV-3 ovarian 67.7% | IGROV1 ovarian 36.2% | OVCAR-3 ovarian 65.1% | HS 578T breast 40.1% | NCI/ADR-RES ovarian 48.5% | T-47D breast 48.2% | BT-549 breast 57.9% | MDA-MB-435 melanoma 32% | MCF7 breast 14.2%

Cc1ccc(S(=O)(=O)c2nc(-c3ccccc3)oc2Sc2nc3ccccc3s2)cc1
inactive: SR leukemia 15.5% | RPMI-8226 leukemia 56.7% | OVCAR-8 ovarian 60% | OVCAR-5 ovarian 124% | OVCAR-4 ovarian 55.5% | SK-OV-3 ovarian 116% | IGROV1 ovarian 80% | OVCAR-3 ovarian 77.9% | HS 578T breast 101% | NCI/ADR-RES ovarian 70.7% | T-47D breast 62.7% | BT-549 breast 17.6% | MDA-MB-435 melanoma 54.7% | SW-620 colon 54.7% | MCF7 breast 58% | HCC-2998 colon 107% | KM12 colon 97.2%
active: HCT-116 colon -1.16%

COc1ccc(CCN2C(=O)/C(=C/c3ccc(C4Oc5ccccc5C5CC(c6ccccc6)=NN54)cc3)SC2=S)cc1 (stereo not drawn)
inactive: SR leukemia 105% | RPMI-8226 leukemia 96% | OVCAR-8 ovarian 108% | OVCAR-5 ovarian 103% | OVCAR-4 ovarian 109% | SK-OV-3 ovarian 103% | IGROV1 ovarian 100% | OVCAR-3 ovarian 105% | HS 578T breast 103% | NCI/ADR-RES ovarian 110% | T-47D breast 103% | BT-549 breast 101% | MDA-MB-435 melanoma 104% | SW-620 colon 100% | MCF7 breast 97.3% | HCT-116 colon 104% | HCC-2998 colon 104% | KM12 colon 106%

O=c1c2c3c(sc2n2c(-c4cc(-c5ccccc5)no4)nnc2n1Cc1ccccc1)CCCC3
active: IGROV1 ovarian -11.9%
inactive: SR leukemia 55.7% | RPMI-8226 leukemia 53.5% | OVCAR-8 ovarian 40.9% | OVCAR-5 ovarian 82.8% | OVCAR-4 ovarian 87.6% | SK-OV-3 ovarian 124% | OVCAR-3 ovarian 78.7% | HS 578T breast 101% | NCI/ADR-RES ovarian 80.6% | T-47D breast 53.3% | BT-549 breast 91.9% | MDA-MB-435 melanoma 106% | SW-620 colon 106% | MCF7 breast 97.1% | HCT-116 colon 81.6% | HCC-2998 colon 101% | KM12 colon 95.5%

CCN1C(=O)N(CC)C2C1N=C(SCc1ccc(Cl)cc1)N2/N=C/C=C/c1ccccc1OC (stereo not drawn)
active: MDA-MB-435 melanoma -16.9%
inactive: SR leukemia 18.4% | RPMI-8226 leukemia 11.2% | OVCAR-8 ovarian 56.8% | OVCAR-5 ovarian 98.6% | OVCAR-4 ovarian 69.9% | SK-OV-3 ovarian 70.4% | IGROV1 ovarian 78.6% | OVCAR-3 ovarian 50.6% | HS 578T breast 57.3% | NCI/ADR-RES ovarian 26.4% | T-47D breast 41.6% | BT-549 breast 106% | SW-620 colon 74.8% | MCF7 breast 13.5% | HCT-116 colon 37% | HCC-2998 colon 85.9% | KM12 colon 64.6%

CSC1=Nc2c(c(C)c(-c3ccccc3)n2CCCC(=O)O)C2=NC(=O)C[C@H](C)N12
inactive: SR leukemia 114% | RPMI-8226 leukemia 93.6% | OVCAR-8 ovarian 110% | OVCAR-5 ovarian 107% | OVCAR-4 ovarian 93% | SK-OV-3 ovarian 130% | IGROV1 ovarian 97.5% | OVCAR-3 ovarian 119% | HS 578T breast 98.1% | NCI/ADR-RES ovarian 104% | T-47D breast 113% | BT-549 breast 105% | MDA-MB-435 melanoma 102% | SW-620 colon 102% | MCF7 breast 88.8% | HCT-116 colon 101% | HCC-2998 colon 104% | KM12 colon 97.1%

COc1ccc(/C=C/c2ccc3ccccc3n2)c(OC)c1
inactive: SR leukemia 29.4% | RPMI-8226 leukemia 74.7% | OVCAR-8 ovarian 92.5% | OVCAR-5 ovarian 86.5% | OVCAR-4 ovarian 95.9% | SK-OV-3 ovarian 88.6% | IGROV1 ovarian 59.9% | OVCAR-3 ovarian 74% | HS 578T breast 85.5% | NCI/ADR-RES ovarian 49.7% | T-47D breast 72.8% | BT-549 breast 67.8% | SW-620 colon 38.1% | MCF7 breast 57% | HCT-116 colon 62.3% | HCC-2998 colon 72.4% | KM12 colon 52.5%
active: MDA-MB-435 melanoma -5.31%

COc1ccc(-c2ccc(-c3ccc(C(=N)N)nc3)s2)cc1Cl
inactive: SK-OV-3 ovarian 97.1% | NCI/ADR-RES ovarian 37.7% | BT-549 breast 77.9%
active: SR leukemia -7.17% | RPMI-8226 leukemia -45.4% | OVCAR-8 ovarian -28.5% | OVCAR-5 ovarian -37.6% | OVCAR-4 ovarian -79.5% | IGROV1 ovarian -87.8% | OVCAR-3 ovarian -90.6% | HS 578T breast -48.3% | T-47D breast -28.6% | MDA-MB-435 melanoma -90.3% | SW-620 colon -79.8% | MCF7 breast -70% | HCT-116 colon -65.5% | HCC-2998 colon -43.8% | KM12 colon -86%

N#Cc1nc(-c2ccccc2)oc1S(=O)(=O)N1CCN(c2ccc(F)cc2)CC1
inactive: RPMI-8226 leukemia 36% | OVCAR-8 ovarian 63.1% | OVCAR-5 ovarian 102% | OVCAR-4 ovarian 107% | SK-OV-3 ovarian 109% | IGROV1 ovarian 45.6% | OVCAR-3 ovarian 51.9% | HS 578T breast 103% | NCI/ADR-RES ovarian 96.4% | T-47D breast 55.8% | BT-549 breast 59.7% | MDA-MB-435 melanoma 67.5% | SW-620 colon 32.9% | MCF7 breast 38.5% | HCT-116 colon 52.8% | HCC-2998 colon 94% | KM12 colon 81.9%
active: SR leukemia -20.3%

CCN1C(=O)N(CC)C2C1NN=c1s/c(=C3\C(=O)N(CC(C)C)c4ccccc43)c(=O)n12 (stereo not drawn)
inactive: SR leukemia 17.7% | RPMI-8226 leukemia 17.5% | OVCAR-5 ovarian 30.3% | OVCAR-4 ovarian 44.6% | SK-OV-3 ovarian 45.1% | IGROV1 ovarian 19% | HS 578T breast 18% | T-47D breast 73.8% | BT-549 breast 17.5% | SW-620 colon 33.9% | MCF7 breast 15.1% | HCT-116 colon 11.9% | HCC-2998 colon 13.8% | KM12 colon 20.9%
active: OVCAR-8 ovarian 9.28% | OVCAR-3 ovarian 5.65% | NCI/ADR-RES ovarian 5.71% | MDA-MB-435 melanoma -16.4%

CCN(CC)Cc1cc(Nc2ccnc3cc(Cl)ccc23)ccc1O
inactive: SR leukemia 82.7% | RPMI-8226 leukemia 93.3% | OVCAR-8 ovarian 100% | OVCAR-5 ovarian 97.7% | OVCAR-4 ovarian 94.4% | SK-OV-3 ovarian 116% | IGROV1 ovarian 88.4% | OVCAR-3 ovarian 88.5% | HS 578T breast 91.6% | NCI/ADR-RES ovarian 93.9% | T-47D breast 100% | BT-549 breast 95.5% | MDA-MB-435 melanoma 97.8% | SW-620 colon 88.4% | MCF7 breast 86.9% | HCT-116 colon 79.7% | HCC-2998 colon 93.2% | KM12 colon 87.7%

CC1(C)CC[C@]2(C(=O)N[C@H](CO)Cc3ccccc3)CC[C@]3(C)C(=CC[C@@H]4[C@@]5(C)CCCNC(C)(C)[C@@H]5CC[C@]43C)[C@@H]2C1
active: SR leukemia -5.95%
inactive: RPMI-8226 leukemia 36% | OVCAR-8 ovarian 97% | OVCAR-5 ovarian 101% | OVCAR-4 ovarian 87.7% | SK-OV-3 ovarian 100% | IGROV1 ovarian 65.1% | OVCAR-3 ovarian 97.3% | HS 578T breast 85.6% | NCI/ADR-RES ovarian 85.6% | T-47D breast 69.8% | BT-549 breast 89.9% | MDA-MB-435 melanoma 73.4% | SW-620 colon 79.8% | MCF7 breast 83.9% | HCT-116 colon 44.4% | HCC-2998 colon 56% | KM12 colon 96%

COc1ccc(/C(C)=C(\c2ccc(Cl)cc2)c2ccc(OCCN3CCCCC3)cc2)cc1
active: SR leukemia -7.55% | RPMI-8226 leukemia 7.75%
inactive: OVCAR-8 ovarian 69.6% | OVCAR-5 ovarian 67.9% | OVCAR-4 ovarian 59.9% | SK-OV-3 ovarian 77.5% | IGROV1 ovarian 64.5% | OVCAR-3 ovarian 74.9% | HS 578T breast 63.6% | NCI/ADR-RES ovarian 76.8% | T-47D breast 48.1% | BT-549 breast 73.1% | MDA-MB-435 melanoma 58% | SW-620 colon 24.5% | MCF7 breast 20.3% | HCT-116 colon 31.9% | HCC-2998 colon 91.3% | KM12 colon 25.7%
